Bioassay records from PubChem BioAssay.
Compounds with a hit are over-represented: about 7.8% of the library has one in this group of screens.
VACV mCherry inh = inhibitors of vaccinia virus infection (mCherry reporter signal); 0.63% of 310,000 active; Vaccinia virus mCherry reporter infection, fluorescence; Potency, µM (titrated, usually from 36.5 µM), for the others: at the top dose activity change, negative = inhibition, usual class: inhibitors; calls by dose curve; tested in A549 cells; note: potency is the fitted concentration of half-maximal effect; nearly all actives have a fitted effect of over 35% in size
Lassa entry inh = Lassa virus entry inhibition; Lassa virus pseudotype entry inhibition, cell reporter; Potency, µM (doses to about 37.9 µM), for inactives: top-dose activity change, negative = inhibition, usual class: inhibitors; 1.2% of 300,000 active; calls by dose curve; tested in HEK293 cells; note: potency is the fitted concentration of half-maximal effect; nearly all actives have a fitted effect of over 50% in size
Marburg entry inh = inhibitors of Marburg virus binding or cell entry | Potency, µM (highest dose often 37.8 µM), for inactives: top-dose activity change, negative = inhibition, usual class: inhibitors | AID 540276 | Marburg virus pseudotyped entry inhibition, cell reporter | 1.8% of 300,000 active; calls by dose curve; tested in HEK293 cells; note: potency is the fitted concentration of half-maximal effect
HCV inhibitor = inhibitors of hepatitis C virus infection. Huh7.5.1 HCVcc-Cre infection, luciferase reporter, 44 h. Potency, µM (doses to about 41.8 µM), inactives show top-dose activity change, negative = inhibition, hits mostly inhibitors. 3.4% of 340,000 active; active = well fitted inhibition curve with a large enough effect; inconclusive = small, poorly fitted or top-dose-only effect, or another doubt; inactive = no such curve, though single readings can be large or run the other way; note: potency is the fitted concentration of half-maximal effect
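Reporter virus HCVcc-Cre (~0.5 moi) infects cells exposed to compound; seeding density 1,000 cells/well with 4 h settling beforehand. Luminescence, 15 sec read, taken 44 h post-infection following a 15 min RT substrate incubation.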
VACV Venus inh = inhibitors of vaccinia virus (Venus reporter). 0.46% of 330,000 active. Vaccinia virus Venus reporter expression, fluorescence. Potency, µM (top dose mostly 36.5 µM), for inactives: top-dose activity change, negative = inhibition, most hits filed as inhibitors; calls by dose curve; tested in A549 cells; note: potency is the fitted concentration of half-maximal effect; nearly all actives have a fitted effect of over 30% in size
HCMV inh = blocks human cytomegalovirus replication. HFF cells, HCMV-luciferase reporter, 72 h; active compounds read low. activity change, negative = inhibition, % at 57.5 µM. 4.5% of 410,000 active. AID 1259415; in the data active = activity change below about -60%; inconclusive = no clear call, values can overlap the other calls; inactive = above about -39%
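Screen run at 2 compound doses on HFFs infected with reporter HCMV, MOI 1 PFU/cell. Luciferase activity from cell lysates at 72 h post infection gave inhibition relative to buffer-only and Salinomycin wells.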
* = called active by the depositor; i = inactive; ? = inconclusive; / = not tested or not shown; ! = not confirmed by another sample; [ ] = another dose, or the depositor's remark. % is set by controls: 0 for no effect and ±100 for the full control effect.

SMILES	VACV mCherry inh	Lassa entry inh	Marburg entry inh	HCV inhibitor	VACV Venus inh	HCMV inh
Fc1ccc(N2CCN(c3nc4ccccc4c4nc(-c5cccnc5)nn34)CC2)cc1	-14%	/	7%[46.1 µM]	/	-1%	-1
CCOc1ccc(CCNC(=O)CN2CCN(Cc3ccc(F)cc3Cl)C2=O)cc1OCC	-14%	-2%[46.1 µM]	-24%[46.1 µM]	/	-4%	-13
NC(=S)N/N=C/c1ccccc1OC(=O)/C=C/c1ccccc1	/	/	/	15%	/	-110*
COc1ccc(S(=O)(=O)c2c(C)c(NS(=O)(=O)c3ccccc3)cc(C)c2O)cc1	-7%	12%	-5%[46.1 µM]	4%	-16%	-63*!
COc1ccc(-c2nc(CSCC(=O)N3CCc4ccccc4C3)c(C)o2)cc1OC	-17%	/	/	?	-5%	1
O=C(c1ccoc1)N1CCN(c2cc(-c3ccco3)nc3cc(-c4ccccc4)nn23)CC1	?	/	/	/	?	-73*
Cc1nc(SC2CC(=O)N(c3ccccc3)C2=O)n[nH]1 (stereo not drawn)	i	1%	0%[46.1 µM]	11%	14%	-60*
COc1cccc(NC(=O)CSc2nc(=O)n(Cc3ccncc3)c3c2CCCC3)c1	-12%	-3%	1%	-3%	-3%	-85*
CCOc1cccc(/C=C/c2ccc3cccc(O)c3n2)c1O	-22%	?	?	14µM*	-20%	-100*
COc1ccc(NC(=O)c2oc3ccccc3c2NC(=O)C2CCCCC2)c(OC)c1	0%	26%[46.1 µM]	8%[46.1 µM]	/	2%	-3
COc1ccc(CCNC(=O)CSCc2nc(-c3cccc(C)c3)oc2C)cc1OC	-19%	-26%[46.1 µM]	-24%[46.1 µM]	/	-21%	-22
O=C(c1ccco1)N1CCN(C23CC4CC(CC(C4)C2)C3)CC1	i	22%[46.1 µM]	?	7%	-12%	39
COc1ccc(Oc2nccc(-c3ccc(Cl)cc3)n2)cc1	/	-21%	3%	1%	4%	-37
CCN1C(=O)/C(=C\c2nc3ccccc3c(=O)n2CC)c2ccccc21	i	-24%	?	1%	-23%	-94*
Cn1c(-c2cccnc2)cc2cnc(Nc3ccc4c(c3)OCCO4)cc21	/	/	/	/	/	43
O=S(=O)(c1ccc(F)cc1)c1nc(-c2ccco2)oc1Nc1ccccc1	/	?	11%	-1%	/	6
c1cncc(Nc2nc(-c3cccs3)cs2)c1	/	16%	1%	3.2µM*	/	157
COc1cccc(NC(=O)C2CCN(S(=O)(=O)c3cc(-c4noc(C)n4)ccc3C)CC2)c1	?	?	/	/	?	-72*
COCCCNC(=O)c1cn(Cc2c(F)cccc2Cl)nn1	2%	13%	-6%[46.1 µM]	-16%	4%	-90*
C/C(=N\Nc1nc(N)cc(Cl)n1)c1ccc(Cl)c(Cl)c1	-20%	4%	-1%[46.1 µM]	11µM*	-19%	-39
COc1cccc([C@H]2C(C(=O)c3cccs3)=C(O)C(=O)N2c2cc(C)on2)c1	/	/	13%	/	/	/
COc1ccc(/C=C/c2cc[n+](C)c3ccccc23)cc1OC	-15%	/	/	/	35%	/
COc1ccc(NC(=O)c2cccc(N3CCCS3(=O)=O)c2)cc1	-7%	?	/	/	2%	98
COCCn1nnnc1C(c1cccs1)N1CCN(c2nc3ccccc3s2)CC1 (stereo not drawn)	?	-29%	?	?	-9%	-31
O=C(CSc1nccn1Cc1ccc(F)cc1)Nc1ccc2c(c1)OCO2	-8%	18%[46.1 µM]	/	/	-3%	11
SMILES	VACV mCherry inh	Lassa entry inh	Marburg entry inh	HCV inhibitor	VACV Venus inh	HCMV inh
O=C(NCc1ccco1)C1CCCN(S(=O)(=O)c2ccc(-n3cnnn3)cc2)C1 (stereo not drawn)	-12%	0%	-23%	17%	-5%	-1
CCn1c(SCC(=O)Nc2ccc(F)cc2)nc2ccccc2c1=O	/	/	/	-19%	/	-69*
COc1cc(OC)cc(-c2cc3ncccc3cn2)c1	-11%	/	/	11µM*	-13%	36
O=C(NCc1ccccc1Br)c1ccc2nc(N3CCCCC3)sc2c1	-6%	/	21%[46.1 µM]	/	-14%	31
COc1ccc(CCNCc2c(C(=O)O)c(C)n(Cc3ccccc3C)c2C)c(OC)c1	-3%	-4%[46.1 µM]	12%[46.1 µM]	/	8%	10
Cc1ccc(-n2c(=O)c3ccc(C(=O)NCc4ccccc4Cl)cc3n(Cc3ccccc3F)c2=O)cc1	7%	-4%[46.1 µM]	3%[46.1 µM]	/	-7%	5
Cc1cc(C(=O)COc2cccnc2[N+](=O)[O-])c(C)n1Cc1cccs1	?	?	?	?	-21%	15
COC(=O)c1cc(C(=O)OC)n2c(C)cc3ccccc3c12	/	/	13%[14.2 µM]	/	/	/
COc1ccc(CNC(=O)Cn2cnc3c(SC)nc(N)nc32)cc1	-8%	/	/	8.9µM*	-12%	-15
O=[N+]([O-])c1ccc2c(c1)C(N1CCOCC1)/C(=C/COc1ccc3ccccc3c1Br)O2 (stereo not drawn)	/	?	13µM*	-18%	-10%	15
CC(=O)OC[C@H]1O[C@H](CCON=C(C)CCC(=O)OC[C@H]2O[C@H](C#Cc3ccccc3)C=C[C@H]2Oc2ccc(C)cc2)C=C[C@H]1OC(C)=O	/	/	21%[14.2 µM]	/	/	/
Cc1ccc(S(=O)(=O)N2CCN(c3cc4c(cc3[N+](=O)[O-])n(C)c(=O)n4C)CC2)cc1	i	?	23µM*	?	-7%	-18
COc1ccc(-c2ncnc(C(F)(F)F)c2-c2csc(C)n2)c(O)c1	/	/	/	-4%	/	?
CCCC1C(=O)n2c(nc3ccccc32)N=C1C (stereo not drawn)	/	/	24%	/	/	/
O=[N+]([O-])c1ccc(C=Nc2ccc(Cl)c([N+](=O)[O-])c2)s1	/	/	/	/	/	-99*
CCN(c1ccccc1)S(=O)(=O)c1ccc(OC)c(OC)c1	/	1%	-15%	14%	/	-17
Cc1ccc(NS(=O)(=O)c2cc([N+](=O)[O-])ccc2NNC(=S)Nc2cc(C)ccc2C)c(C)c1	-14%	14µM*	?	11µM*	-23%	-103*
CCCCn1cc(C(=O)c2cc(Br)ccc2O)cc(C#N)c1=O	/	?	?	11µM*	?	-6
CC(C)c1ccc(N2C(=O)NC(=O)/C(=C/C=C/c3ccco3)C2=O)cc1	4%	?	?	?	42%	-101*
CCCN(Cc1ccccc1)C(=S)Nc1cccc(C(F)(F)F)c1	/	?	?	?	/	0
O=C1Nc2ccccc2S/C1=C/c1cccs1	-9%	-4%[46.1 µM]	9%[46.1 µM]	6.3µM*	?	72
Cc1ccc(S(=O)(=O)N(C)C)cc1NC(=S)Nc1ccc2cn[nH]c2c1	-23%	14%	-5%[46.1 µM]	2%	-6%	-67*
CCCC1=Nc2cc(C(=O)NC3CCC(C)CC3)ccc2Sc2ccccc21 (stereo not drawn)	-26%[7.34 µM]	?	?	/	-21%[7.34 µM]	-77*
